Test results published in PubChem BioAssay (EPA / NIEHS).
Activity calls are given as the source filed them. How the source made its calls: active means hit-call score of the fitted dose curve at least 0.9, where 1 is the maximum; inactive means score below 0.9.

What follows are molecules tested on Ezrin (EZR), EZR (gene 7430) (assay: LTEA_HepaRG_EZR: Life Technologies and Expression Analysis (LTEA) Assay for Ezrin (EZR) using HepaRG (AID 2283491)). Conditions: mRNA level, 48 h; actives raise or lower the signal.
Method in brief: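 Read-out is EZR transcript level by qRT-PCR, normalized to three housekeeping genes and fitted bidirectionally against the DMSO control. Human HepaRG cells received test chemicals for 48 h at eight half-log concentrations up to 100 uM in 0.5% DMSO.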

| Structure (SMILES) | outcome | AC50 |
| --- | --- | --- |
| COc1cc(C=O)ccc1O | inactive | – |
| COC(=O)c1ccc(O)cc1 | inactive | – |
| C=CCc1ccc(O)c(OC)c1 | inactive | – |
| CN1CCN(Cc2cc(-c3ccc4[nH]c(=O)oc4c3)co2)[C@@H](c2ccc(F)cc2)C1 | inactive | – |
| CC(=O)OC/C=C(\C)CCC=C(C)C | inactive | – |
| CCCCCCCCCCCC(=O)OC | inactive | – |
| Oc1ccc2c(c1)OC[C@@H](N1CCC(O)(c3ccc(F)cc3)CC1)[C@H]2O | inactive | – |
| O=C(OCCCCCOC(=O)c1ccccc1)c1ccccc1 | inactive | – |
| NCC1(Cc2noc(=O)[nH]2)CCCCC1 | inactive | – |
| CCCCOC(=O)CCCCCCCCC(=O)OCCCC | inactive | – |
| CCc1c(C(=O)NN2CCCCC2)nn(-c2ccc(Cl)cc2Cl)c1-c1ccc(Br)cc1 | inactive | – |
| O=C(O)CCCCC(=O)O | inactive | – |
| Cc1c(C(=O)O)c(O)cc2c1C(=O)c1c(O)c([C@@H]3O[C@H](CO)[C@@H](O)[C@H](O)[C@H]3O)c(O)c(O)c1C2=O | inactive | – |
| Cc1ccc(C)c(O)c1C | inactive | – |
| OC[C@@H](O)[C@@H](O)[C@H](O)[C@H](O)CO | inactive | – |
| C1CCC(SSC2CCCCC2)CC1 | inactive | – |
| Cc1oc(-c2ccccc2)nc1CCOc1cccc2c1ccn2CCC(=O)O | – | 9.92 µM (active) |
| Cc1ccccc1Cl | inactive | – |
| c1cc(-c2ccncc2)ccn1 | inactive | – |
| Cc1cc(=O)[nH]c(=S)[nH]1 | inactive | – |
| Cc1cccc([N+](=O)[O-])c1C | inactive | – |
| CCCCCCOCCO | inactive | – |
| CC(CO)OC(C)CO (stereo not drawn) (tested in a mixture with another compound) | inactive | – |
